Measured values: PubChem BioAssay (NCATS)
Inconclusive results are not listed. Unmarked numbers belong to inactive results. Calls of active or inactive are those of the source. The call rests on the fitted dose curve; in most records, active means well fitted inhibition curve with a large enough effect; inconclusive means small, poorly fitted or top-dose-only effect; inactive means no such curve, though single readings can be large or run the other way.

Target: Cytochrome P450 2C19 (Homo sapiens) (UniProt P33261)
Assay: qHTS Assay for Inhibitors and Substrates of Cytochrome P450 2C19 (AID 899); further: nearly all actives have a fitted effect of over 60% in size
Conditions: recombinant CYP2C19, luciferin-H EGE luminescence; series mostly up to 57.1 µM; activity, negative = inhibition: at the top concentration
Protocol: NIH Molecular Libraries Screening Centers Network [MLSCN]
NIH Chemical Genomics Center [NCGC]
The P450 gene superfamily is involved in the metabolism and clearance of xenobiotics. This assay used human CYP2C19 to measure the hydroxylation of ethylene glycol ester of 6' deoxyluciferin (Luciferin-H EGE; […]) to luciferin. The luciferin is then measured by luminescence after the addition of a luciferase detection reagent. Luciferin-H EGE concentration in the assay was equal to its KM for CYP2C19. Inhibitors and some substrates limit the production of luciferin, and decrease measured luminescence.
NCGC Assay Protocol Summary:
Two uL of enzyme and substrate mix (final concentrations: 5nM CYP2C19, 10uM Luciferin-H EGE, 50mM KPO4) were dispensed into a white, solid bottom 1536-well microtiter plate. 23nL of compound was transferred by a pin tool. The plate was incubated at 37C for 10 min. Two uL of an NADPH regeneration solution (Promega supplied reagent) was dispensed and the reaction was allowed to continue for 60 min at 37C. Then the reaction was stopped by reconstituted luciferin detection buffer. After another 20 min of incubation the plate was read on the ViewLux (Perkin Elmer) at 60 sec exposure and 2x2 binning. This protocol was carried out with Promega-Glo reagents and further information can be found at http://www.promega.com/tbs/tb325/tb325.pdf. Data were normalized to the to AC100 inhibition (57uM ketoconazole).
Keywords: P450, CYP2C19, Luciferase, MLSMR, MLSCN, NIH Roadmap, qHTS, NCGC
On the % scale 0 is the no-effect control and ±100 the full control effect; potency means the concentration at half of the fitted maximal effect.

Chain of Cytochrome P450 2C19 (Homo sapiens) (P33261 whole entry, looked up): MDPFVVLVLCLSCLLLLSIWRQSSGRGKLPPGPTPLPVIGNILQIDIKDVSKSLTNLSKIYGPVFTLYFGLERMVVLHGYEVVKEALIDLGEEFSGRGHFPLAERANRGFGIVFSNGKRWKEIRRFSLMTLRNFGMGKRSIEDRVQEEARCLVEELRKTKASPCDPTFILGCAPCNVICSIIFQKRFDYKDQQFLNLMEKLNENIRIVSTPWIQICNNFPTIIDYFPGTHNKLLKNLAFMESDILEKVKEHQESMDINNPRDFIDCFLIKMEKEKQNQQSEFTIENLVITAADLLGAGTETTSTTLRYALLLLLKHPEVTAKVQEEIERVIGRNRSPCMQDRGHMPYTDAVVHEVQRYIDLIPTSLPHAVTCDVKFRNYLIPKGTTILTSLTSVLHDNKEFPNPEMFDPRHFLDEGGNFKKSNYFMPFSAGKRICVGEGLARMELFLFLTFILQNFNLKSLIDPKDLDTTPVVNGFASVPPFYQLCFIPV

Structure (SMILES)	activity, negative = inhibition [%]	Potency
Cc1noc(C)c1-c1cc(NC2CCNCC2)ncn1	-59.5	–
COc1ccccc1-c1cc(NCc2cccc(C)c2)ncn1	–	3.98 µM (active)
COc1cccc(-c2cncnc2NC2CCNCC2)c1	34.2	–
Cc1ccccc1-c1cncnc1NCc1ccccc1	–	2 µM (active)
c1ccc(Nc2cc(-c3ccoc3)ncn2)cc1	–	7.94 µM (active)
COc1cccc(-c2nccc(-n3ccnc3)n2)c1	–	2.51 µM (active)
Cc1noc(C)c1C(=O)N1CCC2(CCCN(C(=O)NC(C)C)C2)CC1	56.5	–
c1ccc(CNc2ccnc(-c3ccoc3)n2)cc1	–	3.98 µM (active)
FC(F)(F)c1ccccc1-c1nc(NCc2cccs2)c2ccccc2n1	–	7.94 µM (active)
Cc1ccccc1-c1nccc(NCc2cccs2)n1	–	3.98 µM (active)
Cc1ccccc1-c1cncnc1N(C)Cc1ccco1	–	5.01 µM (active)
Cc1noc(C)c1-c1cncnc1N(C)Cc1ccco1	–	2.51 µM (active)
O=c1c(-c2ccc(F)cc2)nc2cnc(N3CCNCC3)nc2n1-c1ccccc1	-11.5	–
c1cncc(CNc2ncncc2-c2ccc3c(c2)OCO3)c1	–	0.199 µM (active)
COc1ccc(CNc2ncnc3ccc(-c4cccc(NS(C)(=O)=O)c4)cc23)c(OC)c1	–	2.51 µM (active)
Cc1cccc(CNc2ncncc2-c2cccc(C#N)c2)c1	–	3.98 µM (active)
CCNc1ncc2nc(C)c(=O)n(-c3ccc(OC)cc3)c2n1	-3.43	–
COc1ccc(-c2nc3cnc(N4CCN(C)CC4)nc3n(Cc3cccs3)c2=O)cc1	45.6	–
COc1ccc(CNc2ccnc(-c3ccc4c(c3)OCO4)n2)c(OC)c1	–	2.51 µM (active)
CCCC(=O)NCCc1c2n(c3ccc(OC)cc13)Cc1ccccc1-2	–	0.398 µM (active)

Structure (SMILES)	activity, negative = inhibition [%]	Potency
Cc1cccc(CNc2nc(-c3ccc4c(c3)OCO4)nc3ccccc23)c1	–	3.16 µM (active)
Cn1cc(-c2nc3cnc(N4CCOCC4)nc3n(C3CC3)c2=O)c2ccccc21	31.1	–
COc1cccc(-c2cncnc2N(C)Cc2ccco2)c1	–	7.94 µM (active)
COc1cccc(-c2nc(NCc3ccccc3)c3ccccc3n2)c1	–	3.98 µM (active)
CC(C)NC(=O)N1CCCC2(CCN(C(=O)c3cccc(F)c3)CC2)C1	48.6	–
COc1cccc(-c2ccc3ncnc(NC4CCNCC4)c3c2)c1	–	6.31 µM (active)
CC(=O)NCCNc1nc(-c2ccccc2Cl)nc2ccccc12	–	3.98 µM (active)
O=C(c1ccncc1)N1CCC[C@@]2(CCN(c3ccccn3)C2)C1	–	6.31 µM (active)
CS(=O)(=O)N1CCC[C@@]2(CCN(c3ccccc3)C2)C1	–	3.16 µM (active)
CS(=O)(=O)N1CCC2(CCN(c3cccc(-c4ccccc4)c3)CC2)CC1	45.5	–
CN1CCN(c2ncnc3ccc(-c4ccccc4Cl)cc23)CC1	–	3.98 µM (active)
O=C(c1cccc(F)c1)N1CCC2(CCCN(c3ncccn3)C2)CC1	–	6.31 µM (active)
Cc1nc2cncnc2n(C2CC2)c1=O	–	3.98 µM (active)
CN(C)c1ccc(-c2cc(-n3ccnc3)ncn2)cc1	–	7.94 µM (active)
Cn1cccc1C(=O)N1CCC[C@@]2(CCN(c3ccncc3)C2)C1	–	6.31 µM (active)
CNc1ccnc(-c2c(C)noc2C)n1	42.4	–
COc1ccc(CNc2cc(-c3ccccc3Cl)ncn2)c(OC)c1	–	2 µM (active)
CN(Cc1ccco1)c1ncnc2ccc(-c3cccnc3)cc12	–	7.94 µM (active)
Cc1ccccc1-c1ccc2ncnc(NC3CC3)c2c1	–	1.26 µM (active)
Cn1cccc1C(=O)N1CCC[C@@]2(CCN(c3ccccc3)C2)C1	–	5.01 µM (active)
